Publication PMC4336329 (PLoS ONE, 2015)
In all, about 310,000 compounds went through this assay and about 14,000 (4.5%) showed an effect of 50% or more. Effects have a minus sign here. Many of the other results were omitted from the sample, so strong results are more common in it than they were.

target: human ether-à-go-go-related gene (hERG) potassium channel (human, UniProt Q12809); assay: primary screen, population patch clamp on CHO cells stably expressing hERG; higher = less effect of the substance
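Further: peak tail current of the secondary pulse compared with the same well before compound.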

human ether-à-go-go-related gene (hERG) potassium channel, sequence (Q12809 whole entry, looked up): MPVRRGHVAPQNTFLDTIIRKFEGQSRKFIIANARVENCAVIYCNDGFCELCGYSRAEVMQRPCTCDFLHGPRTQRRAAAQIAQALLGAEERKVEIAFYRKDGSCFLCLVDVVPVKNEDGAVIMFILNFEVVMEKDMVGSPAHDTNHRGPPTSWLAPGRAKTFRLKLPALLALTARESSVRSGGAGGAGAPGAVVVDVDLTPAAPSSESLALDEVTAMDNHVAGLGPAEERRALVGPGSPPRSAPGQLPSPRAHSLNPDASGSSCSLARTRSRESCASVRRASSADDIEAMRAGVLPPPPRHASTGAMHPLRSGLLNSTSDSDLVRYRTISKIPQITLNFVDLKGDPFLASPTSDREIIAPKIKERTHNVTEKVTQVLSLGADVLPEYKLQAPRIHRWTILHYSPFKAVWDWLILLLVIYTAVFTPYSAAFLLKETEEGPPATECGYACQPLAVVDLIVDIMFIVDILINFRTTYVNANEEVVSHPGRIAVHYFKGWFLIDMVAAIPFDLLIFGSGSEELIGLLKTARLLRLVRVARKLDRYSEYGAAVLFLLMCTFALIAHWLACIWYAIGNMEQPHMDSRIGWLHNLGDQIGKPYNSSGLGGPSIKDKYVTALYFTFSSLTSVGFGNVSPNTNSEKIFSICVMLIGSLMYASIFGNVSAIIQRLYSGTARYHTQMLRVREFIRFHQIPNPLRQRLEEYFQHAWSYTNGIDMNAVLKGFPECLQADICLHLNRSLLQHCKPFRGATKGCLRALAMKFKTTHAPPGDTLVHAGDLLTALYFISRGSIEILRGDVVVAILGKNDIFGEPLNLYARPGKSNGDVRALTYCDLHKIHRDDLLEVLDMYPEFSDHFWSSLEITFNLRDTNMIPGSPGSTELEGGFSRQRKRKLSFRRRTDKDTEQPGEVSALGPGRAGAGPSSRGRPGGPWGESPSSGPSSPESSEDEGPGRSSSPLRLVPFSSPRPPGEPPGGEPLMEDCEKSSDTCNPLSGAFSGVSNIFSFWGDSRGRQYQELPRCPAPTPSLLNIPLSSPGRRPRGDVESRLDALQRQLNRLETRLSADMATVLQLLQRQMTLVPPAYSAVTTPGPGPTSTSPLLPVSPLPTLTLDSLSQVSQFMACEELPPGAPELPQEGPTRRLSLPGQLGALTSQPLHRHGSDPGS

Structure (SMILES) | hERG current change (%, negative = inhibition) at 10uM
O=C1OC(/C=C/c2ccc(Cl)cc2)=NC/1=C/c1ccco1 | 2.78%
COc1ccc(NC(=O)CCS(=O)(=O)c2cc3c(cc2Cl)NC(=O)CO3)cc1OC | 9.57%
CC1CN(CCc2ccccc2)c2nc3c(c(=O)n(CC(N)=O)c(=O)n3C)n2C1 (stereo not drawn) | 2.53%
CN1CCc2c(sc(NC(=O)CS(=O)(=O)c3ccccc3)c2C(N)=O)C1.Cl | -23.4%
Cl.OC(COc1ccccc1F)CN1CCC(Cc2ccccc2)CC1 (stereo not drawn) | -76.2%
Brc1ccccc1CN1CCN(Cc2c[nH]c3ccccc23)CC1.O=C(O)C(=O)O | -20.1%
C[C@@H](C(=O)NCC1CC1)[C@H]1C[C@]1(C)[C@H](NC(=O)OCc1ccccc1)c1ccccc1 | -7.08%
CC(C)(Oc1ccc(Cl)cc1)C(=O)NC1CCCCC1 | 0.43%
CCCc1cc(=O)oc2cc(C)cc(OCC(=O)NCCN3CCOCC3)c12 | 6.05%
Cl.OC(CNC1CCCC1)COc1ccc(Cl)cc1 (stereo not drawn) | -9.8%
CC1CCCN(C(=O)c2ccccc2OC2CCN(S(C)(=O)=O)CC2)C1 (stereo not drawn) | 11.1%
CCCn1nnc(NC(=O)c2ccc(-c3cccc(Cl)c3)o2)n1 | -55.3%
CC1=C(C(=O)N2CCCCC2)C2(CCC(C)CC2)OC1=O (stereo not drawn) | -6.74%
CC1CC(C)CN(C(=O)CSCC(=O)O)C1 (stereo not drawn) | 1.3%
Cc1nnc(C)c2c(C)n(Cc3ccc4c(c3)OCO4)c(C)c12 | -71.4%
O=C(NC1CCCC1)C(c1ccncc1)N(C(=O)c1csnn1)c1ccc(Cl)cc1 (stereo not drawn) | -10.4%
Cc1ccc(C2=NN(CC(=O)NCCC(C)C)C(=O)CC2)cc1 | 4.58%
O=[N+]([O-])c1cccc(S(=O)(=O)[N-]c2nc3ccccc3nc2-n2cc[n+](Cc3ccccc3)c2)c1 | -5.11%
COc1ccc(CCNC(=O)CSc2nn3c(=O)c(C)nnc3s2)cc1OC | 6.31%
NS(=O)(=O)c1ccc(OC(=O)CNC(=O)OCc2ccccc2)cc1 | 11%
O=S(=O)(c1ccc(Oc2ncnc3scc(-c4ccccc4)c23)cc1)N1CCOCC1 | -0.503%
CC(=O)Nc1ccc2c(c1)nc(CCN1CCC(C)CC1)n2C | 8.83%

Structure (SMILES) | hERG current change (%, negative = inhibition) at 10uM
O=C1C2C3CCCC3=C3CCCC3C2C(=O)N1c1ccccc1 (stereo not drawn) | 1.8%
Cc1ccc(C(=O)NCC(=O)O)o1 | -5.14%
Cc1ncoc1C(=O)NC1CC(C)(C)Cc2c1cnn2-c1ccccc1 (stereo not drawn) | -20.5%
COc1ccc(C(=O)Nc2ccc(N3CCN(C)CC3)cc2)cc1[N+](=O)[O-] | -38.5%
Cc1ccc2c(c1)C(c1ccccc1)N(C(=O)c1cc3ccccc3oc1=O)CC(=O)N2 (stereo not drawn) | -65.1%
CCCN(CCC)Cc1cc(=O)oc2cc3c(cc12)CCC3 | -9.37%
COC1CCN(Cc2c(C(=O)N3CCN(C4CCCCC4)CC3)nc3ccccn23)CC1 | 5.42%
CCOC(=O)C1CCCC(NS(=O)(=O)c2ccc(NC(C)=O)cc2)C1 (stereo not drawn) | -2.41%
CN(CC(=O)Nc1ccccc1C(F)(F)F)C(=O)CCc1nc2sc3c(c2c(=O)[nH]1)CCCC3 | 7.94%
O=C(NCc1ccccc1Cl)/C(=C\c1cccnc1)NC(=O)c1ccccc1 | -48.7%
CCn1cc(CN2CCC(C(=O)Nc3cccc(-c4cccc(F)c4)c3)CC2)cn1 | -66.4%
COP(=O)(OC)C(Nc1ccccc1)c1ccccc1 (stereo not drawn) | 11.4%
O=C(NCc1ccc(F)cc1)c1cc(-c2ccncc2)nc2ccccc12 | -64.7%
COC(=O)c1ccc(C(=O)N(CCN(C)C)c2nc3c(Cl)cccc3s2)cc1.Cl | -54.9%
Cc1cccc(C2c3[nH]c4ccccc4c3CCN2C(=O)Cc2n[nH]c(C)n2)n1 (stereo not drawn) | 5.57%
CCN(CC)S(=O)(=O)c1cc(NC(=O)[C@@H](NC(N)=O)C(C)C)ccc1C | 15.5%
Cc1ccc2c(c1)sc1nc(=O)n(-c3ccc(Cl)cc3)c(=O)n12 | 6.6%
O=C(NCCC(NS(=O)(=O)OCC(Cl)(Cl)Cl)c1ccccc1)C(F)(F)F (stereo not drawn) | -16.4%
Cc1ccc(S(=O)(=O)N(C)C)cc1NC(=O)COC(=O)c1ccc2c(c1)NC(=O)CS2 | -32.5%
CCC(=O)c1ccc(N2CCCC2)c(F)c1 | 6.95%
O=C(O)c1cc2ccc3ccccc3c2[nH]1 | 1.56%
C=CCc1ccc(OCCCCN2CC(C)OC(C)C2)c(OC)c1.O=C(O)C(=O)O (stereo not drawn) | -25.8%

Structure (SMILES) | hERG current change (%, negative = inhibition) at 10uM
O=C(O)C1C2CCC(C2)C1C(=O)NCc1ccco1 (stereo not drawn) | -8.3%
O=C(N/N=C/c1cn(-c2ccccc2)nc1-c1cccs1)c1ccncc1 | -10.2%
O=C(NCc1cccs1)C1CCN(S(=O)(=O)c2ccc(Cl)cc2)CC1 | 4.41%
CC(C)(C)c1ccccc1OCC(=O)NCCC(=O)O | -7.3%
OCC1(Cc2ccccc2)CCCN(Cc2cn[nH]c2-c2ccccc2)C1 (stereo not drawn) | -16.4%
Cn1nc(C(=O)OCc2ccccc2F)c2ccccc2c1=O | 13%
CN(c1ccc(OCC(=O)NCCc2ccccc2)cc1)S(=O)(=O)c1ccc(Cl)cc1 | 15.2%
COc1cc(OC)c(NC(=O)CN(C)S(=O)(=O)c2ccc(-c3ccc(=O)[nH]n3)s2)cc1Cl | -56.5%
Cc1cc(C(=O)CN2CCN(CC(=O)Nc3cccc(F)c3)CC2)c(C)n1C1CC1 | -56.2%
N#Cc1ccc(NCCc2ccccn2)c([N+](=O)[O-])c1 | -74%
CC1CC(=O)N(CC(=O)Nc2cccc(F)c2)c2ccccc2S1(=O)=O (stereo not drawn) | -4.3%
Cc1nnc(SCC(=O)Nc2cccc([N+](=O)[O-])c2)n1CC1CCCO1 (stereo not drawn) | -13%
O=C(CNC(=S)N(Cc1ccccc1Cl)C1CCCC1)NCCCN1CCOCC1 | 7.4%
CC(=O)NN1C(=O)/C(=C\c2ccc(Cl)cc2)SC1=S | 0.662%
COc1cccc(CNC(=O)CCC2CCCN(C(=O)CCC(F)(F)F)C2)c1 (stereo not drawn) | -5.17%
COc1ccc(-c2csc(NC(=O)c3ccccc3NS(=O)(=O)c3ccc(F)c(F)c3)n2)cc1 | 19.3%
CCC[N+]12CCC(CC1)C(C(O)(c1ccccc1)c1ccccc1)C2.[Br-] (stereo not drawn) | -0.95%
O=C(O)c1ccccc1NC(=O)N1C[C@H]2C[C@@H](C1)c1cccc(=O)n1C2 | 3.86%
O=C(CCNS(=O)(=O)c1ccc(Cl)cc1)OCC(=O)N1CCN(C(=O)c2ccco2)CC1 | -47.4%
Cl.c1ccc2c(c1)oc1c(NCCN3CCOCC3)ncnc12 | -5.4%
CCCNC(=O)CN(Cc1ccccc1F)S(=O)(=O)c1ccc(C)cc1 | -6.17%
CCN1CCN(Cc2ccc(NC(=O)c3cc(NC(=O)c4cncc(-c5cccs5)c4)cc(OC)c3)cc2C(F)(F)F)CC1.O=C(O)C(F)(F)F | 9.85%

Structure (SMILES) | hERG current change (%, negative = inhibition) at 10uM
COc1ccc(CN2CCN(C3CCC3)CC2CCO)cc1C (stereo not drawn) | 8.14%
O=C(CN1CCN(S(=O)(=O)c2ccc(F)cc2)CC1)NCc1cccs1 | -32.1%
COC(=O)C1=C(N)Oc2c(oc(CO)cc2=O)C1c1ccc(F)cc1 (stereo not drawn) | -7.85%
COc1ccc(N2CCN(C(=O)c3cccc(NC(=O)c4ccco4)c3)CC2)cc1 | -43.8%
O=C(N/C(=C\c1ccccc1)C(=O)N1CCCCC1)c1ccc(Br)o1 | 15.8%
Clc1ccc(-c2nc(NCCCN3CCOCC3)c3ccccc3n2)cc1 | -18.9%
CC1(C)C(=O)N(CCN2CCC(C(=O)c3ccc(F)cc3)CC2)c2ccccc21.Cl | -70.5%
CC1(C)CC(C(=O)NCCC(c2ccccc2)c2ccco2)CCO1 (stereo not drawn) | -9.31%
CCN1CCN(C(=O)c2cc3cc(Cl)ccc3[nH]2)CC1 | -59.8%
CCN1C(=O)c2ccccc2Sc2ccc(C(=O)NCCCN3CCOCC3)cc21 | -17.8%
CN1CCN(C(=O)c2ccccc2Nc2ccc(SC(F)F)cc2)CC1.Cl | -26%
COc1ccc(CCC(C)N(C)Cc2ccccc2)cc1 (stereo not drawn) | -34.8%
O=C(CCc1nnc2ccc(NCc3ccco3)nn12)Nc1ccc(F)cc1F | -4.76%
CCOc1ccc(-c2nc(C)c(C(C)=O)n2O)cc1 | -0.685%
COc1ccc(CNCc2cc3c(cc2[N+](=O)[O-])OCO3)cc1.O=C(O)C(=O)O | -40.8%
COc1ccc(NC(=S)N(CCN(C)C)C(C)c2ccco2)cc1Cl (stereo not drawn) | -36.3%
O=C(CN1CCN(Cc2ccc(Cl)cc2)C1=O)NCc1cccs1 | -57.6%
CC(=O)c1ccc(OCC(O)CN2CCN(S(=O)(=O)c3cccc(Br)c3)CC2)cc1 (stereo not drawn) | 22.8%
CN1CCN(c2ccccc2NC(=O)c2ccc(Br)o2)CC1 | -67.9%
CCCNCc1cc(OCC)c(OCC(=O)Nc2ccccc2)cc1Br | -24.7%
CN(C)CCN(C(=O)c1ccc(S(=O)(=O)N(C)c2ccccc2)cc1)c1nc2ccc(Cl)cc2s1.Cl | -13%
